Source: the supplement of paper PMC10600219
Structures can show the parent of a compound that is named as a salt. In all, about 2,800 compounds were measured (“cell viability relative to vehicle”: median about 1.1, lowest 2% from about 0.19 on). The sample holds the lowest values, similar compounds and a random draw of the others, so the mix is not that of the screen.

test system: NCI-H2228 parental; test: cell viability relative to vehicle (fraction of vehicle); NCI-H2228 is an ALK-positive lung cancer line and DTP means drug-tolerant persister; higher = less growth inhibition; settings: 100 nM; treatment time 6 days
In short: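 The 3114-agent TargetMol anti-cancer compound library was tested at 100 nM for 6 days on parental NCI-H2228 cells and on persister cells derived with 1000 nM of a targeted drug for 13 days. ATP readout by the CellTiter-Glo 3D Cell Viability Assay gave cell viability relative to DMSO vehicle-treated cells.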

Compound | cell viability
CCCOc1ccc(/C=C2\SC(=O)NC2=O)cc1 | 1.11
CCn1c(=Cc2cccc[n+]2CC)sc(=C2Sc3ccccc3N2C)c1=O | 1.04
COc1ccc(/C=C/c2cc(O)cc(O[C@@H]3O[C@H](CO)[C@@H](O)[C@H](O)[C@H]3O)c2)cc1O [Rhaponiticin] | 1.11
CC(C)=CCC[C@](C)(O[C@@H]1O[C@H](CO)[C@@H](O)[C@H](O)[C@H]1O)[C@H]1CC[C@]2(C)[C@@H]1[C@H](O)C[C@@H]1[C@@]3(C)CC[C@H](O)C(C)(C)[C@@H]3[C@@H](O)C[C@]12C [Ginsenoside F1] | 1.1
C=C1CC[C@@H]2[C@](C)(CO[C@@H]3O[C@H](CO)[C@@H](O)[C@H](O)[C@H]3O)CCC[C@@]2(C)[C@@H]1CCC1=CCOC1=O [Neoandrographolide] | 1.08
O=C1N[C@@H](Cc2c[nH]c3ccccc23)C(=O)N2CCC[C@@H]12 [Brevianamide F] | 1.05
Nc1nc(O)c2[nH]nnc2n1 [8-Azaguanine] | 0.571
CCc1cnn2c(NCc3ccc[n+]([O-])c3)cc(N3CCCC[C@H]3CCO)nc12 [Dinaciclib] | 0.118
COc1ccc(CNc2nc(N3CCC[C@H]3CO)ncc2C(=O)NCc2ncccn2)cc1Cl [Avanafil] | 0.966
O=C1C[C@@H](c2ccc(O)c(O)c2)Oc2cc(O)cc(O)c21 [Eriodictyol] | 1.04
COc1cccc(OCCCN)c1-c1cc(Nc2cnc(C#N)cn2)n[nH]1 [Prexasertib dihydrochloride] | 0.169
N#Cc1cnc(Nc2cc(NC[C@H]3CNCCO3)c(C(F)(F)F)cn2)cn1 | 1.07
Cc1cc(O)c(C(=O)CCC(C)C)c(=O)o1 [Pogostone] | 1.04
O=C(NCc1ccc(S(=O)(=O)c2cc(F)cc(F)c2)cc1)c1ccc2nccn2c1 | 0.117
Cc1ccc(S(=O)(=O)Cc2nc(-c3ccc(C(=O)NCc4cccnc4)cc3)oc2C)cc1 | 0.875
O=S(=O)(c1ccc(Cl)cc1)N1CCN(c2ccnc3cc(Cl)ccc23)CC1 | 1.08
CCCCCCCCCCCCCCOc1ccc(C(=O)O)o1 | 1.05
O=C(NCCN1CCOCC1)Nc1ccc(C(=O)/C=C/c2cccc(N3CCOCC3)n2)cc1 | 1.09
CC(=O)c1cnc2ccc(-c3cc(Cl)c(O)c(Cl)c3)nc2c1N[C@H]1CC[C@H](CN(C)C)CC1 | 0.657
O=C(NCCCNc1nc(Nc2cccc(CN3CCOCC3)c2)ncc1C1CC1)C1CCC1 | 0.937
Nc1ccn([C@@H]2O[C@H](CO)[C@@H](O)[C@H]2O)c(=O)n1 [Cytidine] | 0.915
Nc1ccn([C@H]2C[C@H](O)[C@@H](CO)O2)c(=O)n1 [2'-Deoxycytidine monohydrate] | 1.07
Nc1ccn([C@@H]2O[C@H](CO)[C@@H](O)C2(F)F)c(=O)n1 [Gemcitabine] | 0.0956

Compound | cell viability
Nc1ccn([C@@H]2O[C@H](CO)[C@@H](O)[C@@H]2O)c(=O)n1 [Cytarabine] | 0.12
CC(=O)Nc1ccn([C@@H]2O[C@H](CO)[C@@H](O)[C@H]2O)c(=O)n1 [N4-Acetylcytidine] | 1.06
Nc1ccn([C@@H]2O[C@H](CO)[C@@H](O)C2(F)F)c(=O)n1 [Gemcitabine HCl] | 0.121
CCCC(CCC)C(=O)Nc1ccn([C@@H]2O[C@H](CO)[C@@H](O)C2(F)F)c(=O)n1 | 1.12
C[C@H](NP(=O)(OC[C@H]1O[C@@H](n2ccc(N)nc2=O)C(F)(F)[C@@H]1O)Oc1ccccc1)C(=O)OCc1ccccc1 (stereo partly drawn) [Acelarin] | 0.135
Nc1ccn([C@@H]2CS[C@H](CO)O2)c(=O)n1 [Lamivudine] | 1.21
CCNC(=O)c1cc2c(-c3cc(C(C)(C)O)ccc3Oc3c(C)cc(F)cc3C)cn(C)c(=O)c2[nH]1 | 0.898
C[C@H](NC(=O)CCC(F)(F)F)C(=O)N[C@@H]1C(=O)N(CCO)c2ncccc2-c2ccccc21 [Crenigacestat] | 1.05
CC(C)=CCC[C@](C)(O[C@@H]1O[C@H](CO)[C@@H](O)[C@H](O)[C@H]1O)[C@H]1CC[C@]2(C)[C@@H]1[C@H](O)C[C@@H]1[C@@]3(C)CC[C@H](O[C@@H]4O[C@H](CO)[C@@H](O)[C@H](O)[C@H]4O[C@@H]4O[C@H](CO)[C@@H](O)[C@H](O)[C@H]4O)C(C)(C)[C@@H]3CC[C@]12C [Ginsenoside Rd] | 1.18
C=CC(=O)Nc1ccc(CN2C(=O)N(c3cc(OC)cc(OC)c3)Cc3cnc(Nc4ccc(N5CCN(C)CC5)cc4)nc32)cc1 | 0.858
OC[C@H]1O[C@@H](Oc2ccc3c(c2)OC[C@H]2c4cc5c(cc4O[C@@H]32)OCO5)[C@H](O)[C@@H](O)[C@@H]1O [Trifolirhizin] | 1.02
O=c1cc(N2CCOCC2)oc2c(-c3ccc4c(c3)OCCO4)csc12 | 1.14
Nc1ccccc1NC(=O)CCCCCCC(=O)Nc1ccccc1 | 1.09
Cc1c[nH]c2nc(Nc3ccc(N4CCN(C)CC4)c(F)c3)nc(-c3cccc(CC#N)c3)c12 | 0.777
Cc1ncc(CCCN(C)C)cc1Nc1ncc2c(n1)-c1ccc(C(F)(F)F)cc1NC(=S)C2 | 0.178
C=C(C)[C@@H]1CC[C@]2(C)[C@H](CC=C3[C@@H]4[C@@H](C)[C@H](C)CC[C@]4(C)CC[C@]32C)[C@@]1(C)CCC(=O)O [Roburic acid] | 1.08
CC1=C[C@]2(O)O[C@@]3(CC2=C(C)C)[C@@H](C)CC[C@@H]13 [Curcumenol] | 1.1
CC(=O)O[C@@H]1C[C@H](O)[C@@]23CO[C@@H](O)[C@]1(C)[C@@H]2C[C@@H](O)[C@]1(C)[C@@H]3C(=O)[C@H](OC(C)=O)[C@@]2(C)[C@H](c3ccoc3)C[C@H]3O[C@]321 [Toosendanin] | 0.147
CC(=O)O[C@H]1CC(=O)OC(C)(C)[C@@H]2CC(=O)[C@]3(C)[C@H](CC[C@@]4(C)[C@@H](c5ccoc5)OC(=O)[C@H]5O[C@]543)[C@@]12C [Nomilin] | 1.13
CC(C)=CCC(OC(=O)C=C(C)C)C1=CC(=O)c2c(O)ccc(O)c2C1=O (stereo not drawn) [beta, beta-dimethylacrylshikonin] | 1.03
CC1(C)CC[C@]2(C(=O)O)CC[C@]3(C)C(=CC[C@@H]4[C@@]5(C)CCC(=O)C(C)(C)[C@@H]5CC[C@]43C)[C@@H]2C1 [Oleanonic Acid] | 1.12
O=C(NC1CCOCC1)c1ccc(-c2cc(-c3c[nH]nc3-c3ccccn3)ccn2)cc1 | 1.01
COCCN1CCN(Cc2ccc(-c3n[nH]c4c3C(=O)c3c(NC(=O)NN5CCOCC5)cccc3-4)cc2)CC1 | 0.253

Compound | cell viability
O=C(Nc1c[nH]nc1-c1nc2ccc(CN3CCOCC3)cc2[nH]1)NC1CC1 | 0.106
CCCCCCCCNc1cc(=O)[nH]c(=O)[nH]1 | 1.01
CCC(=O)Oc1ccc2c(c1)CCC1C2CCC2(C)C(OC(=O)CC)CCC12 (stereo not drawn) [17-Beta-Estradiol-3,17-Dipropionate] | 1.24
CCCOc1ccc(CCc2nc3cc(-c4c(C)noc4C)ccc3n2CCN2CCOCC2)cc1 [PF-CBP1 hydrochloride] | 1.06
O=C(Nc1ccc(OC(F)(F)Cl)cc1)c1cnc(N2CC[C@@H](O)C2)c(-c2cc[nH]n2)c1 [Asciminib] | 1.11
NC(=O)Cc1cc[nH]n1 [1H-Pyrazole-3-acetamide] | 0.268
CONC(=O)Nc1ccc(-c2sc3c(c2CN(C)Cc2ccccc2)c(=O)n(-c2ccccc2)c(=O)n3Cc2c(F)cccc2F)cc1 [Sufugolix] | 0.979
COc1cc(N2CCC(N3CCN(C)CC3)CC2)ccc1Nc1ncc(Cl)c(Nc2ccccc2S(=O)(=O)C(C)C)n1 | 0.421
CNS(=O)(=O)c1ccccc1Nc1nc(Nc2ccc(N3CCN(C)CC3)cc2OC)ncc1Cl [ALK inhibitor 2] | 0.448
CN1CCN(Cc2ccc(Nc3ncc(Cl)c(Nc4ccccc4S(=O)(=O)N(C)C)n3)cc2)CC1 | 0.0869
O=C(/C=C/c1ccc(O)cc1)C1=C(O)C(O)([C@@H]2O[C@H](CO)[C@@H](O)[C@H](O)[C@H]2O)C(O)=C([C@@H]2O[C@H](CO)[C@@H](O)[C@H](O)[C@H]2O)C1=O (stereo partly drawn) [Hydroxysafflor yellow A] | 1.07
CCOCc1nc2c(N)nc3ccccc3c2n1CC(C)(C)O [Resiquimod] | 1.06
O=C(Nc1cccc(-c2ccccc2)c1)OC1CCCCC1 | 1.01
COc1ccc(CCc2cc(OC)c(OC)c(OC)c2)cc1O [Erianin] | 0.335
O=C(Nc1ccc(CN2CCOCC2)cc1)c1ccc(-c2cccc(Cl)c2)o1 | 0.775
CCNC(=O)c1noc(-c2cc(C(C)C)c(O)cc2O)c1-c1ccc(CN2CCOCC2)cc1 [Luminespib] | 0.0552
CCNC(=O)c1noc(-c2cc(Cl)c(O)cc2O)c1-c1ccc(OC)cc1 | 0.237
CC1(C)CC[C@]2(C(=O)O)CC[C@]3(C)C(=CC[C@@H]4[C@@]5(C)CC[C@H](O[C@@H]6O[C@H](C(=O)O)[C@@H](O)[C@H](O[C@@H]7OC[C@@H](O)[C@H](O)[C@H]7O)[C@H]6O)C(C)(C)[C@@H]5CC[C@]43C)[C@@H]2C1 [Momordin Ic] | 1.1
C[C@@]1(CO)C[C@@H](O)C[C@@]2(C)[C@@H]3CC[C@](C)([C@@H](O)CO)C=C3CC[C@H]12 [Kirenol] | 1.1
Cc1c(CN2CCN(c3cccc(C(F)(F)F)c3)CC2)cc(-c2ccccc2)n1NC(=O)c1ccncc1 [Sudoterb free base] | 1.05
Cc1ccc([N+](=O)[O-])cc1S(=O)(=O)N(C)/N=C/c1cnc2ccc(Br)cn12 | 0.165
Cc1ccc([N+](=O)[O-])cc1S(=O)(=O)N(C)/N=C/c1cnc2ccc(Br)cn12 [PIK-75  hydrochloride] | 0.153
